Assay outcomes from PubChem.
KDM5B inhibitor – inhibitors of human KDM5B histone demethylase | KDM5B demethylase, FDH-coupled NADH fluorescence (FDH is formaldehyde dehydrogenase) | Potency, µM (highest dose often 57.7 µM), usual class: inhibitors | actives 2.6% (n = 220,000); note: potency is the fitted concentration of half-maximal effect; 0% is about no effect; nearly all actives have a fitted effect of over 70% in size
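Inhibition is measured as reduced NADH fluorescence generation from FDH coupling to formaldehyde release. Truncated KDM5BΔAP at 200 nM final acts on H3K4me3 peptide (12.5 µM in substrate mix) in pH 7.5 HEPES buffer with Tween-20, 30 min, room temperature.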
SNCA expr inhib – inhibitors of alpha-synuclein (SNCA) gene expression. HEK-293 SNCA-luciferase knock-in, luminescence, 24 h. Potency, µM (highest dose often 57.2 µM), without a hit: at the top dose activity change, negative = inhibition, most hits filed as inhibitors. actives 0.17% (n = 140,000). AID 1671194;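 note: potency is the fitted concentration of half-maximal effect; plate controls were DMSO cells for no effect and cell-free wells for full effect; nearly all actives have a fitted effect of over 45% in size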
IP6K1 inh – inhibitors of human IP6K1. activity change, % (series mostly up to about 58 µM). actives 0.81% (n = 140,000). IP6K1 kinase, ADP-Glo luminescence, 2 h; stronger effect = lower value. Q92551; in the data active = activity change below about -25%; note: % is set by controls: 0 for no effect and ±100 for the full control effect
Target sequence (Q92551 whole entry, looked up): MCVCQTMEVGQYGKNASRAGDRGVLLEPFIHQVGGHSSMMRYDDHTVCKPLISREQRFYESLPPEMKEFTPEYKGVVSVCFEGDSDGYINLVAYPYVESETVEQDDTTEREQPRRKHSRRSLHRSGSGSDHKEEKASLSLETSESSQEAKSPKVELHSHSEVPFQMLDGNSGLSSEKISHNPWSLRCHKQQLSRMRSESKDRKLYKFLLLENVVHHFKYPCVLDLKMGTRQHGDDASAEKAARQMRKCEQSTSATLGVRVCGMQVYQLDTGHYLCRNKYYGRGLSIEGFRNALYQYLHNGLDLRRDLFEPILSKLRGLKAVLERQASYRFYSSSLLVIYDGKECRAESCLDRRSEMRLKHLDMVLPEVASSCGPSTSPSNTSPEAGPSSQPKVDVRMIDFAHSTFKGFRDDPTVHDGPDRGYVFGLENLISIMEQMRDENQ
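ADP-Glo luminescence measures ADP made by human IP6K1 during a 2 h RT reaction with ATP/IP6 (mix at 1.3 mM/130 uM); top library doses 57.5 and 19.1 uM final.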
SNCA viab count – cell viability loss counter-screen; HEK-293-SNCA-luc viability, GF-AFC fluorescence, 24 h; Potency, µM (series often up to 57.1 µM), for the others: top-dose activity change, negative = cytotoxicity, hits mostly cytotoxic; actives 0.12% (n = 150,000);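 note: potency is the fitted concentration of half-maximal effect; 0% = DMSO-treated cells and -100% = medium-only wells without cells; nearly all actives have a fitted effect of over 30% in size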
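Cytotoxicity counterscreen: after 24 h compound treatment of genome-edited SNCA-luciferase HEK-293 cells, live-cell protease substrate GF-AFC read by fluorescence after 30 min; activity scaled between DMSO (0%) and medium-only (-100%), curves Hill-fitted.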
* marks the source's active call; other numbers are inactive results; i = inactive; u = inconclusive; x = not tested or not shown; [ ] = another dose, or the depositor's remark. In the library only some 2.9% were active in any assay of this set; here they are far more common. Unless noted, calls come from the whole dose curve; as a rule, active = well fitted curve in the direction sought with a large enough effect; inconclusive = small, poorly fitted or top-dose-only effect, or another doubt; inactive = no such curve, though single readings can be large; an effect the other way counts as inactive or inconclusive.

SMILES	KDM5B inhibitor	SNCA expr inhib	IP6K1 inh	SNCA viab count
O=C(Cn1ccn2nc(-c3ccc(F)cc3)c(CO)c2c1=O)Nc1ccccc1Cl	28µM*	-7%	3	2%
Cc1cccc(C(=O)N2CCC3(CC2)CC2C(=O)NCCN2C3)c1 (centres undefined)	x	2%	27	15%
CN(Cc1cccc(F)c1)Cc1cccc(C(F)(F)F)c1	x	-5%[87.6 µM]	17	-1%[87.6 µM]
O=C([C@H]1CCC[C@@H](O)C1)N1CCN(c2ccc3nccn3n2)CC1	28µM*	9%	18	4%
COc1cccc(-c2nc3cnccn3c2NCCC(=O)N2CCc3ccccc32)c1	22µM*	10%	21	24%
Cc1nc(NC2CCCCC2)ncc1C(=O)O	32µM*	11%	-12	u
COc1ccc(F)c(F)c1C(=O)c1cnc(NC2CCN(S(C)(=O)=O)CC2)nc1N	x	14µM*	-4	u
c1cn(-c2ccc(OCC3CCCO3)cc2)c(-c2cc3n(n2)CCNC3)n1 (centres undefined)	u	-25%	-3	-4%
COc1ccc(F)cc1-c1ccc(CN2CCCCC2C(=O)N2CCCN(C(C)=O)CC2)cc1 (centres undefined)	x	x	-3	x
Cn1cc(-c2nc(N3CCOCC3)cc3c2CN(CC2CC2)C3=O)cn1	i	15%[87.6 µM]	10	15%[87.6 µM]
COCCNC(=O)c1nc(-c2cccnc2)c2ccccn12	i	-3%[87.6 µM]	18	-7%[87.6 µM]
Cc1cccc(N2CCN(C(=O)c3cnc4c(C)cccn4c3=O)CC2C)c1 (centres undefined)	i	-6%	18	1%
COc1ccc(C(=O)Nc2ccc(-c3noc([C@@H]4CCCN4Cc4ccc(F)cc4)n3)cn2)cc1	u	-15%	3	-21%
CC(=O)Nc1cccc(-c2ccc3c(n2)CN(Cc2ccccc2)C(=O)CO3)c1	i	-4%[87.6 µM]	-19	-11%[87.6 µM]
CC1CCN(C(=O)COc2ncnc3ccc(Br)cc23)CC1	i	x	x	x
Cc1ccc(-c2cn3cc(C(=O)N4CCCCC4)nc3s2)cc1	x	60%[87.6 µM]	7	15%[87.6 µM]
COc1cc(F)ccc1-c1cc2c(nc1OC)nc(CC1CC1)n2C	35µM*	6%[87.6 µM]	16	-15%[87.6 µM]
COc1ccccc1-c1ccnc(N[C@H]2CO[C@H]3[C@@H]2OC[C@@H]3NC(=O)COc2ccccc2)n1	22µM*	20%	-4	6%
CN(C)C[C@@H]1CN(c2ncccn2)C[C@H]1NC(=O)c1ccncc1	25µM*	5%	21	1%
CN(C)C(=O)CCC[C@@H]1[C@H]2CCCN3CCC[C@@H](CN1C)[C@@H]23	i	-13%	6	-2%
COCCCNC(=O)c1nc2nc(-c3ccccc3)c(Cl)cc2n1C	i	-5%[87.6 µM]	21	-2%[87.6 µM]
CC(C)c1nc2c(c(-c3ccc(Cl)cc3)n1)CCN(Cc1ccc(C(F)(F)F)cc1)CC2	u	-9%	-4	-9%
Cc1cccc(C(=O)N2CCC(c3nc(C4CCOCC4)no3)C2)c1 (centres undefined)	u	10%	9	-6%
Cc1nn(-c2ccccc2)c2c1C(C)N(C1CN(C(=O)c3ccc(C(F)(F)F)cc3)C1)C2=O (centres undefined)	x	x	-3	x
COc1ccccc1CNC(=O)CCC[C@H]1NC[C@@H]2C[C@H]1CN(Cc1ccccc1)C2	4.5µM*	8%	-15	-13%
SMILES	KDM5B inhibitor	SNCA expr inhib	IP6K1 inh	SNCA viab count
COC(=O)CNC(=O)c1nc(-c2c(C)cccc2C)c2ccccn12	28µM*	-6%	18	3%
O=C(NCC1CCCCC1)c1nc2sccn2c1-c1ccc(C(F)(F)F)cc1	x	u	9	-8%
Cc1noc(-c2ccn3c(CNC(=O)c4ccco4)nnc3c2)n1	28µM*	28%	7	9%
CCOc1ccccc1N1CC(c2nc3ccccc3n2CCOc2ccc(OC)cc2)CC1=O (centres undefined)	u	u	8	u
CCCn1cc(-c2ccnc(NCc3cccc(C)c3)n2)c(C)n1	28µM*	-4%	0	3%
O=C(NCc1cccc(C(F)(F)F)c1)C1CCN(c2ccnc3ccnn23)CC1	x	6%	-3	0%
Cc1cc(C)cc(NC(=O)Cn2ccn3nc4c(c3c2=O)CCCC4)c1	35µM*	18%	-2	0%
Cc1ccc(C(=O)NC2CCCN(c3ccc4nnc(-c5ccccc5)n4n3)C2)cc1 (centres undefined)	x	x	19	x
CN(C)C(=O)c1ccn2nccc2c1	32µM*	2%[87.6 µM]	5	-3%[87.6 µM]
O=C(C1CCCN(Cc2cccc(-c3ccc(F)cc3F)c2)C1)N1CCN(c2ncccn2)CC1 (centres undefined)	x	-25%	2	-16%
CSc1ccccc1C(=O)Nc1cc(Cl)cc(Cl)c1	i	x	x	x
COc1cc(F)cc(-c2ncc3c(n2)OCCN(c2cccc(C(F)(F)F)c2)C3=O)c1	i	31%[87.6 µM]	28	-12%[87.6 µM]
Fc1ccc(-c2nnc3ccc(NCCc4ccccn4)nn23)nc1	40µM*	-15%[87.6 µM]	-20	10%[87.6 µM]
Cc1ccc(-c2cccc(CN3CCCC(N[S+](=O)([O-])c4c(C)noc4C)C3)c2)cc1Cl (centres undefined)	x	u	-13	-15%
O=C(NCc1ccc(F)cc1)c1ccc2nnc(C3CCCC3)n2c1	x	6%[87.6 µM]	-12	-7%[87.6 µM]
CCc1cccc(NC(=O)C2CCN(S(=O)(=O)c3cccc(-c4noc(C)n4)c3)CC2)c1	i	u	46	0%
Cc1ccc2c(C(=O)N3CCCCCC3)cc(NC(=O)C3CCC3)cc2n1	32µM*	16%	4	5%
Cc1noc(-c2cccn3c(CNC(=O)c4ccccc4)nnc23)n1	28µM*	4%	-6	0%
COc1ccc(-c2nn(-c3ccccc3C)c(OC(C)=O)c2-c2ccc(NC(C)=O)cc2)cc1OC	28µM*	-21%	7	-18%
COc1ccc(-c2ccc3nnc(CNC(=O)c4cccc(NC(C)=O)c4)n3n2)cc1	28µM*	-9%	16	6%
O=C(NCc1nnc2ccc(-c3ccccc3)nn12)c1ccco1	28µM*	8%	4	0%
CC1(C(=O)Nc2ccccc2)CCc2cnc(N3CCOCC3)nc21 (centres undefined)	35µM*	-3%[87.6 µM]	4	14%[87.6 µM]
COc1cccc(-c2cc3c(=O)n(CCNC(=O)c4c(F)cccc4F)ccn3n2)c1	u	64%	-12	2%
COc1nccnc1NC1CCN(C(=O)Cc2cccs2)CC1	32µM*	-25%	-5	4%
O=C(NC1CC1)c1ccc2nnc(-c3cccnc3)n2c1	112µM*	-19%[87.6 µM]	7	-4%[87.6 µM]
COc1ccc(-c2nc3cc(C)ccc3cc2CN2CCC(NC(C)=O)C2)cc1 (centres undefined)	20µM*	-7%	9	-2%
COc1ccc(-c2cccc(C(=O)N(C)Cc3ccccc3)c2)nn1	x	x	-1	x
CC(C)CNc1ccc2c(n1)C(C)(C(=O)N1CCC1)CN(Cc1ccccc1)C2 (centres undefined)	28µM*	10%[87.6 µM]	4	u
